Holding throughout (assay): DAPPL (digital affinity profiling via proximity ligation, sequencing); 10 mM Tris-HCl pH 7.5, 50 mM NaCl, 1 mM DTT, 4% glycerol, room temperature, 30 min; GST-TFs on glutathione beads, 16-mer random dsDNA library, 0.1% formaldehyde crosslink after washing; high values mean tight binding
One assay concerns the target T1, FEV (Homo sapiens, UniProt Q99581 1-238).
T1 sequence: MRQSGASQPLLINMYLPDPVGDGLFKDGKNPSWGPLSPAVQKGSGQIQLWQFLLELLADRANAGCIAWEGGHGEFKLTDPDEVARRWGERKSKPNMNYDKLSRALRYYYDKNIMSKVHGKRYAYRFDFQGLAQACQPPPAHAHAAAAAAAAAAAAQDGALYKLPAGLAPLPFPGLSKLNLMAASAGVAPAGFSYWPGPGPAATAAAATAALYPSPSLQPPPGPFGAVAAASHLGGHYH
The conditions noted are these: protein: recombinant; tags: N-terminal GST; dsDNA, one strand shown. The method in brief: (§1)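 Human transcription factors fused to GST were expressed in yeast, captured on glutathione beads, given DNA barcodes and pooled with a GST-only negative control. Pools were incubated with 200 nmole of a 16-mer random double-stranded DNA library in Tris/NaCl/DTT/glycerol buffer at room temperature for 30 min. They were then washed, crosslinked with 0.1% formaldehyde, proximity-ligated (BsaI/T4 ligase, 1 h, 37 °C), PCR-amplified and sequenced on an Illumina NextSeq500. Binding signal is each 6-mer's read frequency for a factor divided by its frequency for the GST control.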

In another assay the target is ETV5 (Homo sapiens, UniProt P41161 1-510). The conditions noted are these: protein: recombinant; tags: N-terminal GST; dsDNA, one strand shown. The method in brief:
as §1

For a further assay, the target named is HSF1 (Homo sapiens, UniProt Q00613 1-529). The note with it: protein: recombinant; tags: N-terminal GST; chain copies: 3; dsDNA, one strand shown. The method, boiled down: as §1
Chain of HSF1 (Q00613 whole entry): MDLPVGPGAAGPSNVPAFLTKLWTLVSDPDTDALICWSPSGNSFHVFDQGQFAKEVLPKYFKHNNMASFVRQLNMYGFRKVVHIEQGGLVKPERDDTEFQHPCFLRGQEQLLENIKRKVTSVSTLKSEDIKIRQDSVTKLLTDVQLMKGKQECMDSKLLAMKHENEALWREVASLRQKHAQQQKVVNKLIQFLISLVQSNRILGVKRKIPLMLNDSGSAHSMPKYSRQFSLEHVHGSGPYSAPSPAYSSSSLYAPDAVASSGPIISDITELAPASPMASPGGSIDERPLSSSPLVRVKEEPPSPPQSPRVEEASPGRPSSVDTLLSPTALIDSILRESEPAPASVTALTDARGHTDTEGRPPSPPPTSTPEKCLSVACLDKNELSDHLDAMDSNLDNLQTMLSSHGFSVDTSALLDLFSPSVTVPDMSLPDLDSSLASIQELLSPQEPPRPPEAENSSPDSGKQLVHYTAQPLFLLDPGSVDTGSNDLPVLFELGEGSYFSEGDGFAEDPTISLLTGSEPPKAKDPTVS
The next assay addresses T2, SPIC (Homo sapiens, UniProt Q8N5J4 1-248).
T2 sequence: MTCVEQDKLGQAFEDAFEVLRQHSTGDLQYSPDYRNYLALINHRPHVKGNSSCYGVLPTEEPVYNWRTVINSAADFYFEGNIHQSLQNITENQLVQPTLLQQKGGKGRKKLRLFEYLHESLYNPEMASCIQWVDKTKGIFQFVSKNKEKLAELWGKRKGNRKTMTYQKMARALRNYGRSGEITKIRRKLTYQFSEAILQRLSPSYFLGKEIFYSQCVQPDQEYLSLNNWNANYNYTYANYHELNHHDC
The conditions noted are these: protein: recombinant; tags: N-terminal GST; dsDNA, one strand shown. The method, boiled down: as §1

The next assay deals with ELF4 (Homo sapiens, UniProt Q99607 1-663). The conditions noted are these: protein: recombinant; tags: N-terminal GST; dsDNA, one strand shown. The method, boiled down: as §1
Chain of ELF4 (Q99607 whole entry): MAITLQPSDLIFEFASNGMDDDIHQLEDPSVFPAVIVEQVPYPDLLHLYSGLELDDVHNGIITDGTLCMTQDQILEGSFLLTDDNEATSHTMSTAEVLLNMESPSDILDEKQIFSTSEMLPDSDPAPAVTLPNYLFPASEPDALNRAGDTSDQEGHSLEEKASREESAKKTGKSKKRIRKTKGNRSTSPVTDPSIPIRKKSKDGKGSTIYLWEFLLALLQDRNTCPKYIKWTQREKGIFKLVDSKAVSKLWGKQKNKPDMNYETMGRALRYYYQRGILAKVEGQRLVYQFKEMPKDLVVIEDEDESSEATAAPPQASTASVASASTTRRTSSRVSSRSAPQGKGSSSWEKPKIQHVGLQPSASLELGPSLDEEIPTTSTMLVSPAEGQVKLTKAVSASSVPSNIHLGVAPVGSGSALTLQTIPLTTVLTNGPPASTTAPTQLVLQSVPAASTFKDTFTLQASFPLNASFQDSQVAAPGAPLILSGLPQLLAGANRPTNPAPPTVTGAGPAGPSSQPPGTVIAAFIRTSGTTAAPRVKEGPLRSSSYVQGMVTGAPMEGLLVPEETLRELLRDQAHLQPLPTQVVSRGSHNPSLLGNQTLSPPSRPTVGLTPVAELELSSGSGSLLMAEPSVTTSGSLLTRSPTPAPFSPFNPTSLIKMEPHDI
Another assay addresses T3, ELK4 (Homo sapiens, UniProt P28324-2 1-405).
T3 sequence: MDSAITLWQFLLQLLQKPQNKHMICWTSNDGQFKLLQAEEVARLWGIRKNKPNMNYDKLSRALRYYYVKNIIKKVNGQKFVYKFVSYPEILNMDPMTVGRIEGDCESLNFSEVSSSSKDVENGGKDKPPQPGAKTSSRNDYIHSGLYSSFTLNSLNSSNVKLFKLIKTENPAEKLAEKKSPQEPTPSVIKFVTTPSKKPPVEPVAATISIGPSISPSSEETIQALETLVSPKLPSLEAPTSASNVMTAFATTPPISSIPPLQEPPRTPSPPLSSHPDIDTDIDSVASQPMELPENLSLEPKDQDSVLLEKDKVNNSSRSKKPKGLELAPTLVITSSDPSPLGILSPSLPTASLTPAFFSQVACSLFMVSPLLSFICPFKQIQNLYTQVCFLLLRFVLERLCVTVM
The conditions noted are these: protein: recombinant; tags: N-terminal GST; dsDNA, one strand shown. The method in brief: as §1

Another assay concerns the target T4, ETV2 (Homo sapiens, UniProt O00321 1-342).
T4 sequence: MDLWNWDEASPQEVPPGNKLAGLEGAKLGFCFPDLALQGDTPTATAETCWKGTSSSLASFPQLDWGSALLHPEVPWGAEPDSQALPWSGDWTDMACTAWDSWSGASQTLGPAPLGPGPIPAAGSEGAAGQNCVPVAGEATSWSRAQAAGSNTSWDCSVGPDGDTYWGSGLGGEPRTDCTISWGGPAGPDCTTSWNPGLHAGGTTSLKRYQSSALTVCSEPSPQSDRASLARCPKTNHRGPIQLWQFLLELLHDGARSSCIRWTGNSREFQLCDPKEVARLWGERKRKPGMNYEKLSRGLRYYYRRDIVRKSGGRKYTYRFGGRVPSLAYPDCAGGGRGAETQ
The conditions noted are these: protein: recombinant; tags: N-terminal GST; dsDNA, one strand shown. The method, boiled down:
as §1

Another assay deals with T5, ELF3 (Homo sapiens, UniProt P78545 1-371).
T5 sequence: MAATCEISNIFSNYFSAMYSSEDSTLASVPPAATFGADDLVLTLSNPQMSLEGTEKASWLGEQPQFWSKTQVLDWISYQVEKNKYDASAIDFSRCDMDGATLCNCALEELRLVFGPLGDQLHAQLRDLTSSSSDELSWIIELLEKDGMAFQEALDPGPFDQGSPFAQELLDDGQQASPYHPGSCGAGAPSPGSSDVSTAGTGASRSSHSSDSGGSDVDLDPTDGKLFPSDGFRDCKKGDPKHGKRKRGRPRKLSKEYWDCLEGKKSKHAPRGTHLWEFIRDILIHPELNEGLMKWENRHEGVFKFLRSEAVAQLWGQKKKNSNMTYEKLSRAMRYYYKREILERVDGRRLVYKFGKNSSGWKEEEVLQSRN
The note with it: protein: recombinant; tags: N-terminal GST; dsDNA, one strand shown. The method, boiled down: as §1

The target in a further assay is CRX (Homo sapiens, UniProt O43186 1-299). The conditions noted are these: protein: recombinant; tags: N-terminal GST; dsDNA, one strand shown. The method, boiled down:
as §1

Another assay concerns the target ETV1 (Homo sapiens, UniProt P50549 1-477). The note with it: protein: recombinant; tags: N-terminal GST; dsDNA, one strand shown. The method in brief:
as §1

For another assay, the target named is T6, ERF (Homo sapiens, UniProt P50548 1-548).
T6 sequence: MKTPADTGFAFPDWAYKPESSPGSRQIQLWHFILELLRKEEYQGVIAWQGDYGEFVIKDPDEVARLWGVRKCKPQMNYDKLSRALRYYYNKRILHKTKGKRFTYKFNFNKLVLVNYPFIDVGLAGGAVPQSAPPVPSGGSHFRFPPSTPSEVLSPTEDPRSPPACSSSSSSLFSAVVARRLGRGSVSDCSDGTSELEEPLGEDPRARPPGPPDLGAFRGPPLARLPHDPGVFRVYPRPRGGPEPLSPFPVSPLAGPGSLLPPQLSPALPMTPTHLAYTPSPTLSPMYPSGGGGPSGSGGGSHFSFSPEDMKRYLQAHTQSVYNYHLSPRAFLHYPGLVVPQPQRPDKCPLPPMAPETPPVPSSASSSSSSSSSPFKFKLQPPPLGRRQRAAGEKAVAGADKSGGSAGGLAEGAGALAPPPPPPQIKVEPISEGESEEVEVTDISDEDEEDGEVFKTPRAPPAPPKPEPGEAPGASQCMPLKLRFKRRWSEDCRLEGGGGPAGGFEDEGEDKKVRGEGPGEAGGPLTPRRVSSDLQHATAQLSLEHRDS
The conditions noted are these: protein: recombinant; tags: N-terminal GST; dsDNA, one strand shown. The method, boiled down:
as §1

The target of a further assay is T7, ETV3L (Homo sapiens, UniProt Q6ZN32 1-361).
T7 sequence: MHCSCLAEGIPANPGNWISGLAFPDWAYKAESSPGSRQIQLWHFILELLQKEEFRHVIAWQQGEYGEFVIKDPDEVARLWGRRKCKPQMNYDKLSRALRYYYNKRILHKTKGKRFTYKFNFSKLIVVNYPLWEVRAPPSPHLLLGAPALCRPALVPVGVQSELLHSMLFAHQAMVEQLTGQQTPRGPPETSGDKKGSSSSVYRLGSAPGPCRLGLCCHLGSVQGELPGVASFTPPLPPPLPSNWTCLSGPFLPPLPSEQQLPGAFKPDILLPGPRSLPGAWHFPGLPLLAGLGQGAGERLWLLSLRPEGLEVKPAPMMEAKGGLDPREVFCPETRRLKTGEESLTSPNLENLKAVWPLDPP
The note with it: protein: recombinant; tags: N-terminal GST; dsDNA, one strand shown. The method in brief:
as §1

A further assay addresses T8, ETS2 (Homo sapiens, UniProt P15036 1-469).
T8 sequence: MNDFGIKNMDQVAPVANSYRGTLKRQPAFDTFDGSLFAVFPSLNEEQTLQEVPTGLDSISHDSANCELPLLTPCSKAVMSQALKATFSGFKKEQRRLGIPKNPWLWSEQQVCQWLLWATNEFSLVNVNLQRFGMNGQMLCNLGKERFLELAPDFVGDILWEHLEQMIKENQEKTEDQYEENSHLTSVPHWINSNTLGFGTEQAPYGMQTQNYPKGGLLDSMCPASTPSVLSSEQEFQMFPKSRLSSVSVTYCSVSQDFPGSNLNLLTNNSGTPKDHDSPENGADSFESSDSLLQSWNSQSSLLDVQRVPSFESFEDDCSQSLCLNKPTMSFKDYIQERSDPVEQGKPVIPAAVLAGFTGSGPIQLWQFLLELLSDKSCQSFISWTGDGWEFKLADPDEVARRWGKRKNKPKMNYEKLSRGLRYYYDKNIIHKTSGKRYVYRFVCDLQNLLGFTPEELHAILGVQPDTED
The note with it: protein: recombinant; tags: N-terminal GST; dsDNA, one strand shown. The method in brief:
as §1

For another assay, the target named is T9, SPDEF (Homo sapiens, UniProt O95238 1-335).
T9 sequence: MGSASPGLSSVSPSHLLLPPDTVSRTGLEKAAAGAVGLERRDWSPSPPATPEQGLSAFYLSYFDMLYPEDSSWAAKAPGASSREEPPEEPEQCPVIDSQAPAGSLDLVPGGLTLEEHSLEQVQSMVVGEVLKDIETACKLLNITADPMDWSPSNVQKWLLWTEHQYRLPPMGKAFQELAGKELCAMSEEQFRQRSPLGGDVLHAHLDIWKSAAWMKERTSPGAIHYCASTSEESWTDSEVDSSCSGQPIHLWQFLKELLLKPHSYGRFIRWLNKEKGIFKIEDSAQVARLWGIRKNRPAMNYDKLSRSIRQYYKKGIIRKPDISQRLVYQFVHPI
The note with it: protein: recombinant; tags: N-terminal GST; dsDNA, one strand shown. The method, boiled down: as §1

The next assay deals with T10, ETV7 (Homo sapiens, UniProt Q9Y603 1-341).
T10 sequence: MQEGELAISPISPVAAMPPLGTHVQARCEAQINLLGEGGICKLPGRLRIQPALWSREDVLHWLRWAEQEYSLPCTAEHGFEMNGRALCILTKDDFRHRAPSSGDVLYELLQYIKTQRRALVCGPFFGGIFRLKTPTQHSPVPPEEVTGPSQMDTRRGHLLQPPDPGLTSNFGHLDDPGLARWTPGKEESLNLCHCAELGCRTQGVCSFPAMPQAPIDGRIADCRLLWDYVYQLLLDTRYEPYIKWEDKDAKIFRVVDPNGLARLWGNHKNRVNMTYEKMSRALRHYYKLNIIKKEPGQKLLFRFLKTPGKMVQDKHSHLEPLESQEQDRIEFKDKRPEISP
The conditions noted are these: protein: recombinant; tags: N-terminal GST; dsDNA, one strand shown. The method, boiled down:
as §1

The next assay deals with T11, ELF5 (Homo sapiens, UniProt Q9UKW6-2 1-255).
T11 sequence: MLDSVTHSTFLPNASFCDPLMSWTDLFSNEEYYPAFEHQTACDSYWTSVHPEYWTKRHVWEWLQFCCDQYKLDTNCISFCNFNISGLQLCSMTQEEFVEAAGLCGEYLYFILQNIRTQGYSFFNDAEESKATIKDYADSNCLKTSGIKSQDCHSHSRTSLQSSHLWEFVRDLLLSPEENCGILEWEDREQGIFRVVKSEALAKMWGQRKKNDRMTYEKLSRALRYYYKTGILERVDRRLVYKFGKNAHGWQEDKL
The conditions noted are these: protein: recombinant; tags: N-terminal GST; dsDNA, one strand shown. The method, boiled down: as §1

The target in another assay is T12, ETV3 (Homo sapiens, UniProt P41162-2 1-143).
T12 sequence: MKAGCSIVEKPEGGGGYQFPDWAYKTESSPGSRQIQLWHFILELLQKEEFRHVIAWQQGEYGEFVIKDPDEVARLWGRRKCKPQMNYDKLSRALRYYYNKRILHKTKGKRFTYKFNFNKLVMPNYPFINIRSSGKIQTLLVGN
The conditions noted are these: protein: recombinant; tags: N-terminal GST; dsDNA, one strand shown. The method, boiled down:
as §1

The target in the next assay is ETV6 (Homo sapiens, UniProt P41212 1-452). The note with it: protein: recombinant; tags: N-terminal GST; dsDNA, one strand shown. The method in brief:
as §1

Chain of ETV6 (P41212 whole entry): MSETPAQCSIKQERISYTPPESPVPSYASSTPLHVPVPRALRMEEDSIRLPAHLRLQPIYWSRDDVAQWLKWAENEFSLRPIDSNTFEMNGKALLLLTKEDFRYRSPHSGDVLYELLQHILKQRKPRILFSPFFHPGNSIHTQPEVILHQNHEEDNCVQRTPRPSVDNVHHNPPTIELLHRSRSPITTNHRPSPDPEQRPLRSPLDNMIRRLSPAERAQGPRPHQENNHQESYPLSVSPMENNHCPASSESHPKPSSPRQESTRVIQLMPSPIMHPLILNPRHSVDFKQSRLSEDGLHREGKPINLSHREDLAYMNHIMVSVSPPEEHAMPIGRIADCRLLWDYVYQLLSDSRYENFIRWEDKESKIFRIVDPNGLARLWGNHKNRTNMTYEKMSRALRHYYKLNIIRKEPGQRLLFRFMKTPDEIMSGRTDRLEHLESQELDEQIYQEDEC
Chain of ETV5 (P41161 whole entry): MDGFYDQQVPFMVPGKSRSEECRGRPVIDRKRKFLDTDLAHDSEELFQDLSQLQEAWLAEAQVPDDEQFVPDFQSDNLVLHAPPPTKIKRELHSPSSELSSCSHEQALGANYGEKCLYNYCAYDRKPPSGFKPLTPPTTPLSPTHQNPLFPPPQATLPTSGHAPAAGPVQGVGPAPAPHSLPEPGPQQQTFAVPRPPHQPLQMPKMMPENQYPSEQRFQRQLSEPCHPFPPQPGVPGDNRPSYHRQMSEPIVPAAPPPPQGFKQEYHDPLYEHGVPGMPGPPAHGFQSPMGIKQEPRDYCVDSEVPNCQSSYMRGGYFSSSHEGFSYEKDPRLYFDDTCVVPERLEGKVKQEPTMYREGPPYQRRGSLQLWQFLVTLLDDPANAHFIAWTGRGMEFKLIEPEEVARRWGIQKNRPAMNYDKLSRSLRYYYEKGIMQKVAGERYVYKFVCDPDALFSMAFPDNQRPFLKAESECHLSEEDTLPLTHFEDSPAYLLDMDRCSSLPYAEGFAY
Chain of ETV1 (P50549 whole entry): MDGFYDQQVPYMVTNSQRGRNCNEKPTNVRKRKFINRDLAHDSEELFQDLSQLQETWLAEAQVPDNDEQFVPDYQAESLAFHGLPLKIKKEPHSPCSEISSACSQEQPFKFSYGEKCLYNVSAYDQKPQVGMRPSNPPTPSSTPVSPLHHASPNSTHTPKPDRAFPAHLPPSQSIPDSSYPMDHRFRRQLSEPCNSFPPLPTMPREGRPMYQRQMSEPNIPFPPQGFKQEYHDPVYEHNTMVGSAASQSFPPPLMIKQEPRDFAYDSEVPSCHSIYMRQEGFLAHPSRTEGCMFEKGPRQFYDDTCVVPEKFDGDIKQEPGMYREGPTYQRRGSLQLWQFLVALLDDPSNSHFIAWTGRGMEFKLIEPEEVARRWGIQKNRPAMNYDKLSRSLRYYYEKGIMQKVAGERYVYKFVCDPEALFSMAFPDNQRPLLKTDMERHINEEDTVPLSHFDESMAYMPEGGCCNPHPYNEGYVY
Chain of CRX (O43186 whole entry): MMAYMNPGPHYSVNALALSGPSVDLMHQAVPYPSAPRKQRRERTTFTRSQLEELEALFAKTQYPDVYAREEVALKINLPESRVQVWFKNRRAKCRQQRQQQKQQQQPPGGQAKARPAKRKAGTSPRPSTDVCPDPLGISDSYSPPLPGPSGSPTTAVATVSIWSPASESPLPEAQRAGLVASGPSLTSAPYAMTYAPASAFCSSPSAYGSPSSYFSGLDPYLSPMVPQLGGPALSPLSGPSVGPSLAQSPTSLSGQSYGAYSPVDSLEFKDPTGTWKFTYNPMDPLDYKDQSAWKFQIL

As to TAAGAA, the binding signal is 1.05 fold enrichment (6-mer frequency, TF over GST control) with FEV; 1.1 fold enrichment (6-mer frequency, TF over GST control) with ETV5; 1.77 fold enrichment (6-mer frequency, TF over GST control) with HSF1; 1.21 fold enrichment (6-mer frequency, TF over GST control) in the assay with SPIC; 1.13 fold enrichment (6-mer frequency, TF over GST control) with ELF4; 1.09 fold enrichment (6-mer frequency, TF over GST control) with ELK4. Also, the binding signal with ETV2 was 1.2 fold enrichment (6-mer frequency, TF over GST control); with ELF3 it was 1.02 fold enrichment (6-mer frequency, TF over GST control); with CRX it was 1.96 fold enrichment (6-mer frequency, TF over GST control); with ETV1, 1.13 fold enrichment (6-mer frequency, TF over GST control); with ERF, 1.11 fold enrichment (6-mer frequency, TF over GST control); with ETV3L it was 1.09 fold enrichment (6-mer frequency, TF over GST control). Also, the binding signal with ETS2 was 1.03 fold enrichment (6-mer frequency, TF over GST control); in the assay with SPDEF it was 1.06 fold enrichment (6-mer frequency, TF over GST control); with ETV7 it was 1.12 fold enrichment (6-mer frequency, TF over GST control); with ELF5, 1.03 fold enrichment (6-mer frequency, TF over GST control); with ETV3, 1.07 fold enrichment (6-mer frequency, TF over GST control); with ETV6, 1.08 fold enrichment (6-mer frequency, TF over GST control).

The values above are taken from publication PMC7862700, “An all-to-all approach to the identification of sequence-specific readers for epigenetic DNA modifications on cytosine”.
